Bioassay records: PubChem, National Center for Advancing Translational Sciences (NCATS)
In the library only some 10% were active in any assay of this set; here they are far more common.
BAZ2B block – qHTS Assay for Inhibitors of BAZ2B | Potency, µM (doses to about 114 µM), for inactives: top-dose activity change, negative = inhibition, most hits filed as inhibitors | 360,000 compounds, 4.4% hits | Bromodomain adjacent to zinc finger domain protein 2B (Homo sapiens), Q9UIF8 | AID 504333, 2011 | AlphaScreen BAZ2B-H3K14Ac peptide displacement; also: % is scaled to controls: 0 for no effect and ±100 for the full control effect; nearly all actives have a fitted effect of over 60% in size
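AlphaScreen displacement: compounds (up to 110uM) incubated 30 min at room temperature with a preformed 50 nM BAZ2B/50 nM biotinylated H3K14Ac peptide complex in PBS pH 7.4 with Tween-20. Donor and acceptor beads at 10 ug/mL final added, 20 min light-protected before reading.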
G9a inh – qHTS Assay for Inhibitors of Histone Lysine Methyltransferase G9a | 350,000 compounds, 8.8% hits | G9a H3K9 monomethylation, AlphaScreen, 2 h | Histone-lysine N-methyltransferase EHMT2 (Homo sapiens), Q96KQ7 | Potency, µM (highest dose often 102 µM), for inactives: at the top dose activity, negative = inhibition, most hits filed as inhibitors; also: % is scaled to controls: 0 for no effect and ±100 for the full control effect; nearly all actives have a fitted effect of over 75% in size
Target sequence (Q96KQ7 913-1193 limits assumed): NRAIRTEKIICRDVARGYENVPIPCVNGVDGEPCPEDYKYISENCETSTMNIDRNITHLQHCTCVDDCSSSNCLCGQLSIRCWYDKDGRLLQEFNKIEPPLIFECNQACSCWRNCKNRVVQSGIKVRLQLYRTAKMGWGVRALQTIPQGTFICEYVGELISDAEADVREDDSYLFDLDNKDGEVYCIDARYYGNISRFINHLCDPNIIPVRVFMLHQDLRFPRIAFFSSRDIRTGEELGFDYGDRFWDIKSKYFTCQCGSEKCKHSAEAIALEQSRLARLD
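Quantitative HTS format: methyltransferase activity on a biotin-tagged H3K9 peptide is measured by AlphaScreen, using a rabbit anti-monomethyl-H3K9 antibody with streptavidin donor and anti-IgG acceptor beads. Final levels are 20 nM enzyme, 500 nM peptide, 20 uM SAM; 2 h RT.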
HP1b binding inh – HTS for Inhibitors of HP1-beta Chromodomain Interactions with Methylated Histone Tails | Chromobox protein homolog 1 (Homo sapiens), P83916 | AlphaScreen HP1-beta / biotin-H3K9me3 peptide binding | Potency, µM (doses to about 114 µM), inactives show at the top dose activity change, negative = inhibition, usual class: inhibitors | 390,000 compounds, 0.56% hits | AID 540317, 2011; also: nearly all actives have a fitted effect of over 70% in size
Target sequence (P83916 whole entry, looked up): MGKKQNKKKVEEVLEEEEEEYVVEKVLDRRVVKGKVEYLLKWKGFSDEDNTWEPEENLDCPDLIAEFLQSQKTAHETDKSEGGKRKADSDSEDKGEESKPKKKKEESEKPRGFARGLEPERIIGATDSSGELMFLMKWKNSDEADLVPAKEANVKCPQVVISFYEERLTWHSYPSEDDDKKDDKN
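AlphaScreen: HP1-beta (50 nM) preformed 30 min with biotin-H3(1-18)K9me3 peptide (50 nM) in PBS pH 7.4, 0.01% Tween-20. Compound added for 30 min at RT, then streptavidin donor/nickel chelate acceptor beads (10 ug/mL) for 30 min.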
JMJD2A Tudor – qHTS Assay for Inhibitors of JMJD2A-Tudor Domain; Potency, µM (titrated, usually from 114 µM), for the others: top-dose activity change, negative = inhibition, most hits filed as inhibitors; AID 504339, 2011; AlphaScreen JMJD2A-Tudor / H3K4me3 peptide binding; 390,000 compounds, 4.4% hits; Lysine-specific demethylase 4A (Homo sapiens), O75164; also: % is scaled to controls: 0 for no effect and ±100 for the full control effect; nearly all actives have a fitted effect of over 50% in size
GLS inhibitor – qHTS for Inhibitors of Glutaminase (GLS); Glutaminase kidney isoform, mitochondrial (Homo sapiens), O94925; GLS enzymatic activity, qHTS titration; Potency, µM (series often up to 45.5 µM), for the others: top-dose activity change, negative = inhibition, most hits filed as inhibitors; 410,000 compounds, 0.21% hits; also: % is scaled to controls: 0 for no effect and ±100 for the full control effect
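Human kidney-isoform GLS in 45 mM KH2PO4 pH 8.2, 0.02% Tween-20, with compound, started with 1mM L-Glutamine (added stock). Glutamate oxidase/HRP/Amplex red coupled fluorescence read at start and after 30 min at RT.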
An asterisk follows results filed as active; u = inconclusive; x = no result given; [ ] = dose if it differs, or a comment. Calls follow the shape of the dose curve; as a rule, active = well fitted curve in the direction sought with a large enough effect; inconclusive = small, poorly fitted or top-dose-only effect, or another doubt; inactive = no such curve, though single readings can be large; an effect the other way counts as inactive or inconclusive. Potency is read from the fitted curve at half-maximal effect.

SMILES | BAZ2B block | G9a inh | HP1b binding inh | JMJD2A Tudor | GLS inhibitor
COc1cc(C)cc(C(=O)C=Cc2ccccc2)c1O | x | x | u | 56.2µM* | -11.6%
COc1cc(/C=C/C(=O)c2ccc(C)c([N+](=O)[O-])c2)cc(OC)c1O | -24.8% | 44.7µM* | -0.5% | -26.4% | 22.9%
C[C@@H](NC(=O)[C@@H]1CCCN1C(=O)[C@@H]1CCCN1C(=O)c1ccc(Cl)cc1)c1ccccc1 | x | x | x | x | -1.4%
O=C(NCc1ccc2c(c1)OCO2)c1ccc2c(c1)N(Cc1cccc(Cl)c1)C(=O)c1ccccc1S2=O (configuration not stated) | -0.3% | 4.4%[59 µM] | 23.4% | -3.8% | 3.5%
COc1ccc2ccccc2c1CNCc1ccc(C)cc1 | u | 50.1µM* | u | 22.4µM* | -2.1%
O=C(O)CSc1nc(-c2ccccc2)c(-c2ccccc2)[nH]1 | -36.8% | 50.1µM* | -4.6%[57 µM] | u | 7.6%
CC(C)C(=O)N1c2ncnn2C2(CCCCC2)[C@@H]2CCCC[C@@H]21 | 0.1% | 2.9%[59 µM] | 33.4% | 6.0% | -1.4%
C/C(N)=C(/C#N)C(=O)CSc1nc2ccccc2[nH]1 | u | u | u | 79.4µM* | -0.4%
Cc1cccc(NC(=O)CSc2nnc(NC(=O)CN3CCCCC3)s2)c1 | 3.8% | 16.2%[59 µM] | x | x | x
COc1ccc(C(=O)NC(=S)NCCO)cc1Br | -2.8% | 44.7µM* | 5.8% | -27.4% | 23.4%
Cc1cc(NC(=O)CSc2cc(Cl)ccc2Cl)n(-c2ccccc2)n1 | 6.3% | 59.1%[59 µM] | 73.5% | -5.5% | -5.2%
C=CCn1c(-c2ccoc2)n[nH]c1=S | u | 26.4%[0.501 µM] | u | 5.01µM* | 1.6%
Cc1cccc(N2CCN(Cc3nnc(-c4ccccc4C)o3)CC2C)c1 (configuration not stated) | u | u | -8.3% | 79.4µM* | -3.4%
CN1CC(=O)NC1=NC(=O)c1ccc(Cl)c(S(=O)(=O)N2CCCCCC2)c1 | 5.9% | -20.6%[59 µM] | 35.2% | -35.2% | -1.0%
O=C(NN=C(c1ccccc1)c1ccccn1)c1ccccc1 | x | x | 10.6% | u | 13.1%
O=C(NCCc1ccccc1)c1ccc(CSc2nc3cccnc3n2Cc2ccccc2F)cc1 | 14.1µM* | 2µM* | 25.1µM* | 5.62µM* | 12.7%
CCOc1cc(C(=O)OCC(=O)c2c(N)n(C)c(=O)n(C)c2=O)cc(OCC)c1OCC | 7.2% | -7.0%[59 µM] | 11.2% | -9.4% | 0.3%
Oc1c(CN2CCOCC2)cc(-c2ccccc2)cc1CN1CCOCC1 | -37.2% | 0.2% | 21.1% | -24.9% | 35.4%
O=C(CCc1ccccc1)NCc1ccccc1 | 5.2% | 9.5% | 24.0% | -13.1% | -4.6%
c1ccc(C[n+]2csc3ccccc32)cc1 | u | u | 23.1% | u | 36.5%
O=C(c1ccc(S(=O)(=O)N2CCCCCC2)cc1)N1CCN(c2ccccc2)CC1 | -9.9% | 6.1% | -10.7% | 79.4µM* | -5.3%
CC(=O)c1sc(NC(=O)C2CC(=O)N(Cc3ccco3)C2)nc1-c1ccccc1 (configuration not stated) | u | 50.1µM* | u | u | 60.8%
O=C(Nc1ccccc1Cl)Nc1ccccc1Cl | -13.8% | x | 13.8% | 5.9% | 3.1%
COc1ccccc1NC(=O)CSc1nnc2ccc(-c3cccnc3)nn12 | 70.8µM* | 39.8µM* | 13.8% | -15.4% | 2.7%
CCCn1c2c(c(=N)c3c1CCC3)CCC2 | u | 50.1µM* | 7.2% | -6.2% | 3.8%
SMILES | BAZ2B block | G9a inh | HP1b binding inh | JMJD2A Tudor | GLS inhibitor
Cc1nn(Cc2ccc(Cl)c(Cl)c2)c(C)c1NC(=O)c1cc(-c2ccco2)on1 | -24.0% | 15.8µM* | 30.5% | -15.1% | 3.2%
O=C(CS(=O)(=O)c1ccccc1)N(CCCN1CCOCC1)c1nc2c(F)cccc2s1 | -23.1% | u | 30.3% | -14.3% | -1.7%
Cc1ccc(C2CC(=O)n3nc(-c4ccc(Cl)cc4)nc3S2)cc1 (configuration not stated) | 2.4% | -46.9%[59 µM] | 32.2% | 8.6% | 11.9%
COc1ccc(C2N3CC4(C)CN2CC(c2ccccc2)(C3)C4=O)cc1 (configuration not stated) | -12.1% | 1.9%[59 µM] | 12.8% | u | 3.1%
CCOc1ccc2[nH]c(=O)c(CN(CCN3CCCC3)C(=S)Nc3ccccc3OCC)cc2c1 | -25.9% | -25.2% | 43.8% | -22.3% | 6.2%
Cn1ccc2cc3c(cc21)CCN3C(=O)Nc1cccnc1 | u | 9.47µM* | -27.6% | 79.4µM* | 23.4%
COc1ccc(Oc2c(O)c3ccccc3n(C)c2=O)cc1 | -1.7% | 44.7µM* | 8.5% | -9.7% | 6.1%
COc1ccc(C(OCC(O)CN2CCC(O)CC2)c2ccc(OC)cc2)cc1 (configuration not stated) | -14.4% | -13.1% | -2.4% | -18.2% | -2.7%
Cc1nc2ncnn2c(N2CCN(C(=O)Cc3cccs3)CC2)c1C | 50.1µM* | -25.2%[59 µM] | -12.7% | u | -3.1%
Cc1ccc2nc(NC(=O)COC(=O)c3ccc(Br)o3)sc2c1 | 42.7% | u | 9.9% | 44.7µM* | 6.9%
Cc1ccc(CNC(=O)C2CCCN(S(=O)(=O)c3cn(C)cn3)C2)cc1 (configuration not stated) | -2.8% | 2.7%[59 µM] | u | -22.2% | -5.0%
O=C(NCc1n[nH]c(=S)n1-c1ccccc1)c1ccc(S(=O)(=O)N2CCOCC2)cc1 | -3.9% | u | 10.2% | 7.08µM* | 5.0%
O=c1c2ccccc2cnn1Cc1n[nH]c(=S)n1-c1cc(Cl)cc(Cl)c1 | -34.2% | 0.398µM* | 21.3% | 25.1µM* | 1.9%
CN(Cc1ccccc1)C(=S)NC(=O)c1ccccc1 | -24.8% | 50.1µM* | 19.4% | -24.5% | -0.2%
COc1cc(C(=O)Nc2nc3c(s2)Cc2c(Br)ccc(OC)c2-3)cc(OC)c1OC | -3.1% | 0.2%[59 µM] | 15.7% | -26.2% | 6.5%
Cc1ccc(NC(=O)c2cccc(S(=O)(=O)Nc3c(C)n(C)n(-c4ccccc4)c3=O)c2)cc1C | x | x | 27.8% | -7.8% | 4.0%
COc1cccc(N2CCN(C(=O)c3ccc(OC)c(S(=O)(=O)NC4CC4)c3)CC2)c1 | x | x | x | x | 11.5%
O=C(Nc1ccc(Br)cc1)c1cc(-c2ccncc2)nc2ccccc12 | x | x | 7.8% | -26.2% | -1.3%
C/C(=N/NC(=O)OC(C)(C)C)c1ccco1 | 14.9% | 9.8% | 48.4% | -5.5% | 1.5%
